Source: PubChem BioAssay (NCATS)
Results filed as inconclusive are left out. Calls of active or inactive are those of the source. The call rests on the fitted dose curve; in most records, active means well fitted curve in the direction sought with a large enough effect; inconclusive means small, poorly fitted or top-dose-only effect, or another doubt; inactive means no such curve, though single readings can be large; an effect the other way counts as inactive or inconclusive.

Experiments:
[1] = MultiTox-Fluor Cytotoxicity Assay - LYMP1-003 - Live Cells (AID 962);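 further: cells exposed to compound for 16 hours at 37 °C; cytotoxic hits lower the live-cell protease signal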
Procedure, shortened: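 Cells plated at 2500 per well and incubated 5 hr; compounds added and incubated 16 hr at 37 C; MultiTox-Fluor reagent added for 60 min at room temperature; fluorescence of liberated AFC measured at 405/510 nm.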

[2] = Cell Viability - LYMP1-003 - Assay at 24 hr (AID 963)
Excerpt: NIH Chemical Genomics Center [NCGC]
NIH Molecular Libraries Screening Centers Network [MLSCN]
National Institutes of Environmental Health Sciences [NIEHS]
National Toxicology Program [NTP]
We have developed a 1536-well cell-based assay for quantitative high throughput screening (qHTS) against a number of cell lines to determine in vitro cytotoxicity of small molecules. This particular assay uses a human lymphoblastoid cell line (LYMP1-003) purchased from Coriell Institute for Medical Research.
NCGC Assay Protocol Summary:
The CellTiter-Glo luminescent cell viability assay (Promega) is a homogeneous method to measure the number of viable cells in culture. The end point readout of this assay is based on quantitation of intracellular ATP, an indicator of metabolic activity, using the luciferase reaction. […]
Using the CellTiter-Glo luminescent cell viability assay, the amount of cellular ATP was measured in the lymphoblastoid cell line with complete culture medium following compound treatment for 24 hours. […] Library compounds were measured for their ability to cause acute toxicity in the cell line, as reflected by a decrease in intracellular ATP levels, in a concentration-dependent manner. […] AC50 values were determined from concentration-response data modeled with the standard Hill equation. […]
8. Detection; Luminescence; Viewlux plate reader […]

[3] = Cell Viability - LYMP1-003 - Assay at 40 hr (AID 964); further: series mostly up to about 92 µM; nearly all actives have a fitted effect of over 60% in size
Procedure, shortened: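 This qHTS cytotoxicity screen treats human lymphoblastoid cells (LYMP1-003) with compounds for 40 hr and quantifies cellular ATP via luciferase luminescence.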

[4] = Cell Viability - LYMP2-003 (AID 965);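 further: cells exposed to compounds for 24 h before reading; nearly all actives have a fitted effect of over 50% in size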
Procedure, shortened: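 Acute cytotoxicity is scored as a concentration-dependent drop in intracellular ATP, measured by luciferase luminescence in human lymphoblastoid cells treated for 24 hours at 37 C. AC50 values derive from Hill-equation modelling.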

[5] = Cell Viability - LYMP2-004 (AID 966); further: nearly all actives have a fitted effect of over 65% in size
Procedure, shortened: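 Acute toxicity is scored as a concentration-dependent drop in intracellular ATP, quantified by luciferase luminescence, in human lymphoblastoid cells exposed to compound for 24 hr. AC50 derives from Hill-equation modelling.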

[6] = Cell Viability - LYMP2-005 (AID 967); further: series mostly up to about 92 µM
Procedure, shortened: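 qHTS viability screen in LYMP2-005 cells: 24 h at 37 C with compound, ATP luminescence via CellTiter-Glo, AC50 from Hill curves.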

[7] = Cell Viability - LYMP2-009 (AID 968); further: series mostly up to about 92 µM; nearly all actives have a fitted effect of over 55% in size
[8] = Cell Viability - LYMP2-011 (AID 969); further: nearly all actives have a fitted effect of over 60% in size
Procedure, shortened: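 Acute toxicity is scored as a concentration-dependent drop in intracellular ATP of a human lymphoblastoid line after 24 hr treatment. Values are AC50s modeled with the Hill equation.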

[9] = Cell Viability - LYMP2-013 (AID 970); further: series mostly up to about 92 µM; nearly all actives have a fitted effect of over 55% in size
Procedure, shortened: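 Acute toxicity was measured in human lymphoblastoid cells (2500/well) exposed to compound titrations for 24 hr, with ATP luminescence (CellTiter-Glo) as read-out and AC50 fitted by Hill equation.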

[10] = Cell Viability - LYMP2-015 (AID 971); further: nearly all actives have a fitted effect of over 55% in size
Procedure, shortened: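 Acute toxicity was scored as a concentration-dependent drop in intracellular ATP in lymphoblastoid cells after 24 hr compound exposure in complete medium. Detection used CellTiter-Glo luciferase luminescence.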

Measured: outcome

Cc1cc(O)c2c(c1)C(=O)c1cccc(O)c1C2=O
inactive: all assays above
